The supplement of paper PMC8047044
“And” between values parts separate entries of the source, which are not always exact repeats. Equal values may be shown once. Where a name gives a salt, the structure may show the parent alone.

Experiments:
Neuro-2a [1] = experiment: neurite formation score, plate-normalized to DMSO control mean 5.04 (score (0-8 scale)); higher = more or longer neurites; settings: 1 µM
Experimental: (§1)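 Neuro-2a mouse neuroblastoma cells in PLL-coated 96-well plates were pre-treated for 1 h in DMEM(+) with each kinase inhibitor at 1 µM, then switched to serum-free DMEM(-) with inhibitor to induce neurite outgrowth and fixed about 2-3 h later. Three blinded observers scored neurite formation from 0 (no neurites) to 8 (long neurites on almost all cells).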

Neuro-2a [2] = experiment: as above; settings: 0.1 µM
Experimental: as §1, with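 “at 0.1” for “at 1”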

C[C@@]1(C(=O)Nc2ccc(F)nc2)CCCN1c1nc(Nc2cc(C3CC3)n[nH]2)c2cccn2n1
neurite formation score (Neuro-2a [1]): 4.57
neurite formation score (Neuro-2a [2]): 4.38

Cc1cnc(-c2cnc(NCCNc3ccc(C#N)cn3)nc2-c2ccc(Cl)cc2Cl)[nH]1
neurite formation score (Neuro-2a [1]): 5.29 and 4.57
neurite formation score (Neuro-2a [2]): 4.92 and 4.04

O=[N+]([O-])c1ccc(Nc2nc(N3CCOCC3)nc(N3CCOCC3)n2)cc1
neurite formation score (Neuro-2a [1]): 4.21
neurite formation score (Neuro-2a [2]): 5.08

C[C@@H]1CN(CC(=O)Nc2ccc3c(c2)Cc2cccc(-c4cc(=O)cc(N5CCOCC5)o4)c2S3)C[C@H](C)O1
neurite formation score (Neuro-2a [1]): 3.9
neurite formation score (Neuro-2a [2]): 5.21

Cn1cc(-c2ccc3nnc(C(F)(F)c4ccc5ncccc5c4)n3n2)cn1
neurite formation score (Neuro-2a [1]): 4.02
neurite formation score (Neuro-2a [2]): 4.25

CN(C)C/C=C/C(=O)Nc1cc2c(Nc3ccc(F)c(Cl)c3)ncnc2cc1O[C@H]1CCOC1 [Afatinib (BIBW2992)]
neurite formation score (Neuro-2a [1]): 3.57
neurite formation score (Neuro-2a [2]): 4.54

CCCS(=O)(=O)Nc1ccc(F)c(C(=O)c2c[nH]c3ncc(Cl)cc23)c1F
neurite formation score (Neuro-2a [1]): 2.91
neurite formation score (Neuro-2a [2]): 4.38

Cc1ccc(C(=O)Nc2ccc(CN3CCN(C)CC3)c(C(F)(F)F)c2)cc1C#Cc1cnc2[nH]ncc2c1
neurite formation score (Neuro-2a [1]): 0.626
neurite formation score (Neuro-2a [2]): 2.58

CCC[C@H](NC(=O)/C(C#N)=C/c1cccc(Br)n1)c1ccccc1
neurite formation score (Neuro-2a [1]): 1.24
neurite formation score (Neuro-2a [2]): 4.21

COc1cc2nccc(Oc3ccc(NC(=O)C4(C(=O)Nc5ccc(F)cc5)CC4)cc3)c2cc1OC
neurite formation score (Neuro-2a [1]): 3.57
neurite formation score (Neuro-2a [2]): 4.38

Cn1cc(-c2ccc3ncc(Cc4ccc5ncccc5c4)n3n2)cn1
neurite formation score (Neuro-2a [1]): 4.63
neurite formation score (Neuro-2a [2]): 4.92

Cn1cnc(=N)c2[nH]cnc21 [3-Methyladenine]
neurite formation score (Neuro-2a [1]): 4.24
neurite formation score (Neuro-2a [2]): 4.88

O=C1NC(=O)/C(=C\c2ccc3nccnc3c2)S1
neurite formation score (Neuro-2a [1]): 4.14
neurite formation score (Neuro-2a [2]): 5.09

COc1ccc(-c2ccc3c(N4CCOCC4)nc(N4C[C@@H](C)O[C@@H](C)C4)nc3n2)cc1CO
neurite formation score (Neuro-2a [1]): 4.36
neurite formation score (Neuro-2a [2]): 4.25

N#CC1(c2ccc(NC(=O)c3cccnc3NCc3ccncc3)cc2)CCCC1 [Apatinib]
neurite formation score (Neuro-2a [1]): 4.54
neurite formation score (Neuro-2a [2]): 4.08

NC(=O)c1ccc(N(C(N)=O)c2c(F)cccc2F)nc1-c1ccc(F)cc1F
neurite formation score (Neuro-2a [1]): 4.63
neurite formation score (Neuro-2a [2]): 4.58

O=C1c2ccccc2-c2n[nH]c3cccc1c23
neurite formation score (Neuro-2a [1]): 4.02
neurite formation score (Neuro-2a [2]): 3.92

Cc1c(NC(=O)c2ccc(C(C)(C)C)cc2)cccc1-c1cn(C)c(=O)c(Nc2ccc(C(=O)N3CCOCC3)cc2)n1
neurite formation score (Neuro-2a [1]): 5.57
neurite formation score (Neuro-2a [2]): 5.04

O=C1NC(=O)/C(=C/c2cccc(C(F)(F)F)c2)S1
neurite formation score (Neuro-2a [1]): 4.36
neurite formation score (Neuro-2a [2]): 4.92

CN1CCN(c2nc(C3=C(c4c[nH]c5ccccc45)C(=O)NC3=O)c3ccccc3n2)CC1 [Sotrastaurin (AEB071)]
neurite formation score (Neuro-2a [1]): 5.96
neurite formation score (Neuro-2a [2]): 4.92

Cc1cn(-c2cc(NC(=O)c3ccc(C)c(Nc4nccc(-c5cccnc5)n4)c3)cc(C(F)(F)F)c2)cn1 [Nilotinib monohydrochloride monohydrate]
neurite formation score (Neuro-2a [1]): 4.47
neurite formation score (Neuro-2a [2]): 3.09

CCN(CC)CCCC(C)Nc1nc(C)cc(Nc2ccc3nc(C)cc(N)c3c2)n1 (stereo not drawn)
neurite formation score (Neuro-2a [1]): 4.91
neurite formation score (Neuro-2a [2]): 5.38

COc1cc(N2CCC(N3CCN(C)CC3)CC2)ccc1Nc1ncnc(Nc2ccccc2S(=O)(=O)C(C)C)n1
neurite formation score (Neuro-2a [1]): 5.24
neurite formation score (Neuro-2a [2]): 4.38

C=CC(=O)Nc1cc(Nc2nccc(-c3cn(C)c4ccccc34)n2)c(OC)cc1N(C)CCN(C)C
neurite formation score (Neuro-2a [1]): 5.14
neurite formation score (Neuro-2a [2]): 3.76

CS(=O)(=O)N1CCC(NC(=O)c2[nH]ncc2NC(=O)c2c(Cl)cccc2Cl)CC1
neurite formation score (Neuro-2a [1]): 4.47
neurite formation score (Neuro-2a [2]): 5.09

CNC(=O)c1cc(Oc2ccc(NC(=O)Nc3ccc(Cl)c(C(F)(F)F)c3)cc2)ccn1 [Sorafenib Tosylate]
neurite formation score (Neuro-2a [1]): 4.57
neurite formation score (Neuro-2a [2]): 3.54

CC(=O)Nc1nc(C)c(-c2ccc(Cl)c(S(=O)(=O)NCCO)c2)s1
neurite formation score (Neuro-2a [1]): 4.57
neurite formation score (Neuro-2a [2]): 3.88

COc1cc(CCc2cc(NC(=O)c3ccc(N4CC(C)NC(C)C4)cc3)n[nH]2)cc(OC)c1 (stereo not drawn)
neurite formation score (Neuro-2a [1]): 3.9
neurite formation score (Neuro-2a [2]): 4.21

NC(=O)c1cnc(N[C@@H]2CCCC[C@@H]2N)nc1Nc1cccc(-n2nccn2)c1
neurite formation score (Neuro-2a [1]): 4.36
neurite formation score (Neuro-2a [2]): 4.92
